Test results reported in PubChem BioAssay (NCATS).
A number with no mark means an inactive call. Records with an inconclusive call do not appear. Where a call stands in place of a potency, no number is given. Calls of active or inactive are those of the source. Unless noted, the call rests on the fitted dose curve; in most records, active means well fitted curve in the direction sought with a large enough effect; inconclusive means small, poorly fitted or top-dose-only effect, or another doubt; inactive means no such curve, though single readings can be large; an effect the other way counts as inactive or inconclusive.

Key:
[1] = NCATS anti-infectives library activity on HEK293 viability as a counter-qHTS vs the C. elegans viability qHTS (AID 1745854);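 further: HEK293 cells exposed to compounds for 24 hr before the viability read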; further: potency means the concentration at half of the fitted maximal effect
Method in brief: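 Compound titrations (final up to 41.7 uM) were incubated with HEK293 cells for 24 hr at 37C under 5% CO2. Viable cells were quantified with CellTiter-Glo after 10 min at ambient temperature.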

[2] = target: Glutathione peroxidase 1 (Homo sapiens) (UniProt P07203); experiment: Primary qHTS Assay for Inhibitors of Recombinant Selenoprotein Glutathione Peroxidase 1 (GPX1) (AID 1845191); further: nearly all actives have a fitted effect of over 65% in size
Chain of Glutathione peroxidase 1 (Homo sapiens) (P07203 whole entry, looked up): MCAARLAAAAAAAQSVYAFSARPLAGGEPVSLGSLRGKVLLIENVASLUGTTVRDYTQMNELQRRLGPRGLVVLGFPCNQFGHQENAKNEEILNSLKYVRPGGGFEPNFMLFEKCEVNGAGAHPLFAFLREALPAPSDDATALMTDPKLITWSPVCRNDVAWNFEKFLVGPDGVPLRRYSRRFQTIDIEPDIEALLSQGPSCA
Method in brief: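 GPX1 10 nM, GR 100 nM, GSH 1 mM, NADPH 0.5 mM, CHP 0.5 mM (final). 30-min cpd preincubation, RT. Ex340/Em450 read t=0, t=15 min.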

[3] = target: Ubiquitin carboxyl-terminal hydrolase 1 (Homo sapiens) (UniProt O94782); experiment: Inhibitors of USP1/UAF1: Pilot qHTS (AID 504865); further: nearly all actives have a fitted effect of over 35% in size; further: potency means the concentration at half of the fitted maximal effect
Chain of Ubiquitin carboxyl-terminal hydrolase 1 (Homo sapiens) (O94782 whole entry, looked up): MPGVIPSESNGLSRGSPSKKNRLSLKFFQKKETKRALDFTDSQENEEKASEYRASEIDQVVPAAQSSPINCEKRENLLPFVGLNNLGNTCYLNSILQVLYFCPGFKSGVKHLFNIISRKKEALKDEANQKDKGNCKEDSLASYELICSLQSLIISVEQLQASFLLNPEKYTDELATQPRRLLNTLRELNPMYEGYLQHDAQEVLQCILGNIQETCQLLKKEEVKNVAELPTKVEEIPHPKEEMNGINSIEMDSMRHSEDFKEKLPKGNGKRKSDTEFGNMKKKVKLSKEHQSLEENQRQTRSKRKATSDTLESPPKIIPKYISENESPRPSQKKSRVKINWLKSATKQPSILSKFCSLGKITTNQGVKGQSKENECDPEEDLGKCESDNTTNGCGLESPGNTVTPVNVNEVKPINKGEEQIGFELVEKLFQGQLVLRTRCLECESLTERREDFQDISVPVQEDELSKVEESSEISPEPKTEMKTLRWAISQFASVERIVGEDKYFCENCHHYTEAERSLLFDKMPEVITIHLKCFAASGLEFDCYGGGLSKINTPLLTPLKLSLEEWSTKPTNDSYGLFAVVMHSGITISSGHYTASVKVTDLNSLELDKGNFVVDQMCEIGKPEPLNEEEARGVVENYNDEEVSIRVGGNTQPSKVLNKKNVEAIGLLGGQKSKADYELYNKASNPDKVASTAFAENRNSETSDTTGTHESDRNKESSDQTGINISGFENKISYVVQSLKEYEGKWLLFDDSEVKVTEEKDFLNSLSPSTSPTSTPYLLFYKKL
Method in brief: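 1nM USP1/UAF1 + cpd, 15 min RT; start w/ Ub-Rho 150nM final; kinetic FL 480/540 nm, 6 reads q60 s. Buffer 50mM HEPES pH 7.8, 0.5mM EDTA, 1mM TCEP, 0.01% Tween-20, 0.1 mg/ml BSA.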

[4] = target: Phospholipid hydroperoxide glutathione peroxidase GPX4 (Homo sapiens) (UniProt P36969); experiment: Primary qHTS Assay for Inhibitors of Recombinant Selenoprotein Glutathione Peroxidase 4 (GPX4) (AID 1845192); further: nearly all actives have a fitted effect of over 65% in size; further: potency means the concentration at half of the fitted maximal effect
Chain of Phospholipid hydroperoxide glutathione peroxidase GPX4 (Homo sapiens) (P36969 whole entry, looked up): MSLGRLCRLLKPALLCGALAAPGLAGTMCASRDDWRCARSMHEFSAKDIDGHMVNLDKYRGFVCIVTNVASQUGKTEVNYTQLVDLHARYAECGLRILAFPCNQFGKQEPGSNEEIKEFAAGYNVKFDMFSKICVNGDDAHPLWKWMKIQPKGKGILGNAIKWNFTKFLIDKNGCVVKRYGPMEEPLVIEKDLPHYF
Method in brief: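 qHTS, GR-coupled: GPX4 200 nM + cpd 30 min RT → GSH 1 mM, NADPH 0.5 mM, GR 100 nM → CHP 0.5 mM start; fluor 340/450 at t0 and t15 min; no-enzyme wells as control.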

[5] = target: Cytochrome P450 3A4 (Homo sapiens) (UniProt P08684); experiment: qHTS Assay for Activators of Cytochrome P450 3A4 (AID 885); further: nearly all actives have a fitted effect of over 65% in size
Chain of Cytochrome P450 3A4 (Homo sapiens) (P08684 whole entry, looked up): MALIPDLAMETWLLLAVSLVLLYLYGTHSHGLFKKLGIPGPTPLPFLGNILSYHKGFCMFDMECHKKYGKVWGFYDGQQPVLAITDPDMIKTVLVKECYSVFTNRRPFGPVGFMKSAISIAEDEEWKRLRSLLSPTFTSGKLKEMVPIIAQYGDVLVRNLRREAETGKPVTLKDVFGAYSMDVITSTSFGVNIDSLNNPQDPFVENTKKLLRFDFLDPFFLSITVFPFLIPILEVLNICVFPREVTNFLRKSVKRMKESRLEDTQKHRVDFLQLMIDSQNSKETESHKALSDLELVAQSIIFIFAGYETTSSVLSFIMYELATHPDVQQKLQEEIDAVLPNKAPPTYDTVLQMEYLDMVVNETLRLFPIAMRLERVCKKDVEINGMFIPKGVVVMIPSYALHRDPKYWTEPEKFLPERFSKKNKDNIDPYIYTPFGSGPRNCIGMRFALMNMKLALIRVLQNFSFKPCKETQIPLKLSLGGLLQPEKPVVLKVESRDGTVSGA
Method in brief: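 Human CYP3A4 dealkylates Luciferin-PPXE to luciferin, which luciferase detection converts to light. Substrate was at its KM (25uM), buffer 200mM KPO4, reaction 60 min at RT.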

[6] = target: Cytochrome P450 1A2 (Homo sapiens) (UniProt P05177); experiment: p450-cyp1a2 (AID 410; calls by dose curve; further: potency means the concentration at half of the fitted maximal effect)
Chain of Cytochrome P450 1A2 (Homo sapiens) (P05177 whole entry, looked up): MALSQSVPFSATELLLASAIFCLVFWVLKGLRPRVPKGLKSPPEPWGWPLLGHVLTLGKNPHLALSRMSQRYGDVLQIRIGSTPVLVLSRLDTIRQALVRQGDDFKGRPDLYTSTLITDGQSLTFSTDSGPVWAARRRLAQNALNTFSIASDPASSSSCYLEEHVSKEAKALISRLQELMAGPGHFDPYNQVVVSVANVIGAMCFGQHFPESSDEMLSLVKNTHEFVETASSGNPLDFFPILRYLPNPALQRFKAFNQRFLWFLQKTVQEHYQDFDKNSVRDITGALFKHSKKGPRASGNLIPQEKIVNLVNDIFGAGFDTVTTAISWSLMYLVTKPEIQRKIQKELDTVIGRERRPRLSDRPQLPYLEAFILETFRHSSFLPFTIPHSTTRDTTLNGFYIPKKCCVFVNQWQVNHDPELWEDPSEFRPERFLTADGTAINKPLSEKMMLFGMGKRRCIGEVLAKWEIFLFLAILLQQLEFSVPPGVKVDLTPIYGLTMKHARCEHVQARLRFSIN
Method in brief: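 Read-out is luminescence from luciferin produced by CYP1A2 demethylation of Luciferin-ME (100uM, at Km). Detection reagent stopped the 60 min NADPH-dependent reaction; signals were normalized to 57 uM furafylline.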

[7] = target: Glucocorticoid receptor (Homo sapiens) (UniProt P04150); experiment: GR-GFP Redistribution (AID 450;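 active means compounds whose dose series gives a full or clear partial fitted curve of increased nuclear translocation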; further: potency means the concentration at half of the fitted maximal effect); conditions: U2OS GR-GFP nuclear translocation, laser cytometry, 2 h
Chain of Glucocorticoid receptor (Homo sapiens) (P04150 whole entry, looked up, the tested form may be a part): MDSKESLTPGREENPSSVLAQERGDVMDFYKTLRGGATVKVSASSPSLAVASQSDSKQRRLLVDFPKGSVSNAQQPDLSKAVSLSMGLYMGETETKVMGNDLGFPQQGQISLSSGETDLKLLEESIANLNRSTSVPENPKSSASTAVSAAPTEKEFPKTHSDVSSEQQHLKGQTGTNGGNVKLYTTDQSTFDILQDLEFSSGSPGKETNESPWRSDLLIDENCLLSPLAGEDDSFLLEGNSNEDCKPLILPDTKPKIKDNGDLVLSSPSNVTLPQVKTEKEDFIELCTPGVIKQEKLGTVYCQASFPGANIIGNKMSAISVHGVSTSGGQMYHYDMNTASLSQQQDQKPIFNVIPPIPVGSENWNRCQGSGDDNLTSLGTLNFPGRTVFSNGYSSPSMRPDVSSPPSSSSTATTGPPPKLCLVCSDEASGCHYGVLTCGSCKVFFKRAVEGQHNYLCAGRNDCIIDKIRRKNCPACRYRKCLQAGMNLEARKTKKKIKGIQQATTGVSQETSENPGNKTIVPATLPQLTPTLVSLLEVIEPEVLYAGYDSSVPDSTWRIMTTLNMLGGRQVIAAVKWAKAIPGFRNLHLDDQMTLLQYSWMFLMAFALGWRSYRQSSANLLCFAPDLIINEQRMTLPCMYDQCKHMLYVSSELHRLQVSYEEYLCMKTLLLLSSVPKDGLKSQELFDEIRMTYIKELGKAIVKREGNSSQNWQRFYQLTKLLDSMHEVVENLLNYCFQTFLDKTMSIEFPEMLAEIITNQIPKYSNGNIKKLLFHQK

[8] = target: Glucocorticoid receptor (Homo sapiens) (UniProt P04150); experiment: GR-EFC Redistribution (AID 451; calls by dose curve; further: potency means the concentration at half of the fitted maximal effect); conditions: CHO-K1 GR-EFC translocation, beta-gal luminescence, 2 h
Method in brief: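 CHO-K1 cells stably expressing nuclear-localized β-gal enzyme acceptor and GR fused C-terminally to the enzyme donor fragment; ligand-driven nuclear translocation restores β-gal by complementation. Compounds titrated up to 46 uM final, 2 h at 37 °C; luminescence read.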

[9] = target: Mitogen-activated protein kinase 10 (Mus musculus) (UniProt Q61831); experiment: JNK3 AlphaScreen Assay (AID 530; active means well fitted curve in either direction with a large enough effect, not every such curve was filed as active;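 further: kinase came from lysate of stimulated human HepG2 cells; signal reports phosphorylation of biotinylated GST-cJun 1-79 at Ser73 with 10 µM ATP; series mostly up to about 57 µM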)
Method in brief: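 Biotinylated GST-cJun(1-79) served as substrate for JNK3 in HepG2 lysates stimulated with IL-1beta and TNF-alpha. ATP was 10 uM final, pH 7.6. Ser73 phosphorylation was quantified by AlphaScreen (680 nm excitation).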

[10] = target: Cytochrome P450 2C9 (Homo sapiens) (UniProt P11712); experiment: qHTS Assay for Inhibitors and Substrates of Cytochrome P450 2C9 (AID 883); further: potency means the concentration at half of the fitted maximal effect; nearly all actives have a fitted effect of over 60% in size
Chain of Cytochrome P450 2C9 (Homo sapiens) (P11712 whole entry, looked up): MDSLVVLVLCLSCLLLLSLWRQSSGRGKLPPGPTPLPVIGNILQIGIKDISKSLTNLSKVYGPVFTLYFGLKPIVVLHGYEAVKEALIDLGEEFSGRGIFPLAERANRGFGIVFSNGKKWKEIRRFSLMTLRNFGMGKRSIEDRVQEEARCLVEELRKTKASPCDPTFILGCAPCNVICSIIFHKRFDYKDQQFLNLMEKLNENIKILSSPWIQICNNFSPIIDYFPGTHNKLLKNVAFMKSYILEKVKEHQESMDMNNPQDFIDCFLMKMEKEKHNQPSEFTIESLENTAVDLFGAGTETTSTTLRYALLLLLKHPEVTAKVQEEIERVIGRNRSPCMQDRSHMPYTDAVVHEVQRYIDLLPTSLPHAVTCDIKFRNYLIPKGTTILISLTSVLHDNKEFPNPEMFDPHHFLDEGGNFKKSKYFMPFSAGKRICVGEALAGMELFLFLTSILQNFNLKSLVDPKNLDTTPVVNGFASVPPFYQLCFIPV
Method in brief: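 Human CYP2C9 (10nM) hydroxylated Luciferin-H (100uM, at its KM) to luciferin in 25mM KPO4. Compound was preincubated 10 min at 37C, then NADPH regeneration started a 60 min reaction at 37C. Luminescence was read after detection reagent, normalized to 57uM sulphaphenazole.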

[11] = target: Cytochrome P450 3A4 (Homo sapiens) (UniProt P08684); experiment: qHTS Assay for Inhibitors and Substrates of Cytochrome P450 3A4 (AID 884); further: nearly all actives have a fitted effect of over 50% in size; further: potency means the concentration at half of the fitted maximal effect
Method in brief: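 Luminescent readout of luciferin produced by CYP3A4 (20 nM) dealkylation of Luciferin-PPXE, 25 uM (its KM). NADPH-driven reaction ran 60 min at RT after 10 min compound preincubation; data scaled to 57 uM ketoconazole as 100% inhibition.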

[12] = target: Cytochrome P450 2D6 (Homo sapiens) (UniProt P10635); experiment: qHTS Assay for Inhibitors and Substrates of Cytochrome P450 2D6 (AID 891); further: potency means the concentration at half of the fitted maximal effect; nearly all actives have a fitted effect of over 60% in size
Chain of Cytochrome P450 2D6 (Homo sapiens) (P10635 whole entry, looked up): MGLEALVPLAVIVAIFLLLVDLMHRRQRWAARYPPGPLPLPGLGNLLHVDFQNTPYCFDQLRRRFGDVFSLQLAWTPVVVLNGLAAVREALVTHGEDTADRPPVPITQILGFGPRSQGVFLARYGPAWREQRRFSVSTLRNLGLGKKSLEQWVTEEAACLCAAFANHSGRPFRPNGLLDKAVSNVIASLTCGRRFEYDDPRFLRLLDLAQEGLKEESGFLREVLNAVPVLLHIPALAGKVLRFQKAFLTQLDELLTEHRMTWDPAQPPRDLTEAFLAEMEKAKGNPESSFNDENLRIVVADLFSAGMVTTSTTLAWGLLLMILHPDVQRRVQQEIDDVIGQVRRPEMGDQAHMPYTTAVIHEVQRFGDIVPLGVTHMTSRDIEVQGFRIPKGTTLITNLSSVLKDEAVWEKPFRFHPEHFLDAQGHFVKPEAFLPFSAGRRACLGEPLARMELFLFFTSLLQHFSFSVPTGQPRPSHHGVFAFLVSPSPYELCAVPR
Method in brief: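 Luminescent read-out of luciferin formed by 5 nM human CYP2D6 demethylating 30 uM Luciferin-ME EGE (Km level) over 60 min at room temperature after NADPH regeneration addition. Data normalized to full inhibition by 1.43 uM quinidine.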

Compound: O=C(O[C@@H]1Cc2c(O)cc(O)cc2O[C@@H]1c1cc(O)c(O)c(O)c1)c1cc(O)c(O)c(O)c1
- Potency [1]: inactive

Compound: CC(C)=CCC[C@](C)(OC1OC(COC2OCC(O)C(O)C2O)C(O)C(O)C1O)[C@H]1CC[C@]2(C)[C@@H]1[C@H](O)C[C@@H]1[C@@]3(C)CC[C@H](OC4OC(CO)C(O)C(O)C4OC4OC(CO)C(O)C(O)C4O)C(C)(C)[C@@H]3CC[C@]12C (some centres not stated)
- Potency [1]: inactive
- Potency [2]: inactive

Compound: CC(C)CN(C[C@@H](O)[C@H](Cc1ccccc1)NC(=O)O[C@H]1CCOC1)S(=O)(=O)c1ccc(N)cc1
- Potency [3]: inactive
- Potency [1]: inactive
- Potency [2]: inactive
- Potency [4]: inactive

Compound: O=C1CCC[C@@H]2[C@@H]3CCC[N@+]4([O-])CCC[C@H](CN12)[C@H]34
- Potency [1]: inactive

Compound: CC(C)CN(C[C@@H](OP(=O)(O)O)[C@H](Cc1ccccc1)NC(=O)O[C@@H]1CCOC1)S(=O)(=O)c1ccc(N)cc1
- Potency [3]: inactive
- Potency [1]: inactive
- Potency [2]: inactive

Compound: C[Si](C)(C)O[Si](C)(C)O[Si](C)(C)C
- Potency [1]: inactive
- Potency [2]: inactive
- Potency [4]: inactive

Compound: COC(=O)N[C@H](C(=O)N1CCC[C@H]1c1ncc(-c2ccc3c(c2)O[C@@H](c2ccccc2)n2c-3cc3cc(-c4cnc([C@@H]5CCCN5C(=O)[C@@H](NC(=O)OC)C(C)C)[nH]4)ccc32)[nH]1)C(C)C
- Potency [1]: inactive
- Potency [4]: 6.31 µM (active)

Compound: COc1cc(-c2oc3cc(O)cc(O)c3c(=O)c2O)ccc1O
- Potency [1]: inactive

Compound: O=C1O[C@H]2[C@H](OC(O)[C@@H]2O)[C@@H]1O (some centres not stated)
- Potency [1]: inactive
- Potency [2]: inactive
- Potency [4]: inactive

Compound: NC(=O)[C@@H]1CC[C@@H]2CN1C(=O)N2OS(=O)(=O)O
- Potency [1]: inactive
- Potency [2]: inactive
- Potency [4]: inactive

Compound: Cc1cc(/C=C/C#N)cc(C)c1Nc1ccnc(Nc2ccc(C#N)cc2)n1
- Potency [2]: inactive

Compound: C[C@H]1[C@H](OC(=O)CCC(=O)O)O[C@@H]2O[C@@]3(C)CC[C@H]4[C@H](C)CC[C@@H]1[C@@]24OO3
- Potency [1]: inactive
- Potency [2]: inactive

Compound: CCCCCCCCOC(=O)c1cc(O)c(O)c(O)c1
- Potency [1]: inactive

Compound: O=C(O)CCCN1CCC(O[C@@H](c2ccc(Cl)cc2)c2ccccn2)CC1
- Potency [1]: inactive
- Potency [2]: inactive
- Potency [4]: inactive

Compound: CCCCCCCCCCCCCCCCn1cc[n+](Cc2ccccc2)c1C
- Potency [1]: 11.2 µM (active)

Compound: COc1ccc2c(O[C@H]3CC4C(=O)N(C)CCCC/C=C\[C@@H]5C[C@@]5(C(=O)NS(=O)(=O)C5CC5)NC(=O)[C@@H]4C3)cc(-c3nc(C(C)C)cs3)nc2c1C (some centres not stated)
- Potency [1]: inactive
- Potency [2]: inactive

Compound: O=C(/C=C/c1ccc(O)c2c1[C@H](C(=O)O)[C@@H](c1ccc(O)c(O)c1)O2)O[C@H](Cc1ccc(O)c(O)c1)C(=O)O
- Potency [1]: inactive

Compound: O=C(O)c1cc(O)c2c(c1)[C@H]([C@H]1c3cc(C(=O)O)cc(O)c3C(=O)c3c(O[C@@H]4OC(CO)C(O)C(O)C4O)cccc31)c1cccc(O[C@@H]3OC(CO)C(O)C(O)C3O)c1C2=O (some centres not stated)
- outcome [5]: inactive
- Potency [3]: 10 µM (active)
- Potency [1]: inactive

Compound: CCC(CC)[C@H](NC(C)=O)[C@@H]1[C@H](O)[C@@H](C(=O)O)C[C@H]1N=C(N)N
- activity change, negative = cytotoxicity [1]: -6.87% [at 0.334 µM]
- activity, negative = inhibition [2]: -7.9% [at 0.4 µM]

Compound: O=C(/C=C/c1ccc(O)c(O)c1)O[C@@H]1CC(O)(C(=O)O)C[C@@H](OC(=O)/C=C/c2ccc(O)c(O)c2)C1O (some centres not stated)
- Potency [1]: inactive

Compound: O=c1ccc2cc3ccoc3cc2o1
- Potency [6]: 0.0316 µM (active)
- Potency [7]: > 46 µM
- Potency [8]: > 46 µM
- Potency [9]: inactive
- Potency [10]: 7.94 µM (active)
- Potency [11]: 31.6 µM (active)
- outcome [5]: inactive
- Potency [12]: 2 µM (active)
- Potency [1]: inactive

Compound: O=C(O)CCCCCCCCC(=O)O
- Potency [1]: inactive

Compound: O=C(/C=C/c1ccc(O)c(O)c1)O[C@@H](C(=O)O)[C@@H](OC(=O)/C=C/c1ccc(O)c(O)c1)C(=O)O
- Potency [9]: inactive
- Potency [11]: inactive
- Potency [1]: inactive

Compound: O=C(Nc1ccccc1)c1ccccc1O
- Potency [1]: inactive

Compound: CC(C)C[C@H](NC(=O)[C@H]1O[C@@H]1C(=O)O)C(=O)NCCCCN=C(N)N
- Potency [1]: inactive
- Potency [2]: inactive

Compound: CC(C)c1nc(CN(C)C(=O)N[C@@H](CCN2CCOCC2)C(=O)N[C@H](CC[C@H](Cc2ccccc2)NC(=O)OCc2cncs2)Cc2ccccc2)cs1
- Potency [1]: inactive
- Potency [2]: inactive
- Potency [4]: inactive

Compound: CC[C@@]1([C@@H]2O[C@@H]([C@H]3O[C@@](O)(CO)[C@H](C)C[C@@H]3C)C[C@@H]2C)CC[C@H]([C@]2(C)CCC3(C[C@H](O)[C@@H](C)[C@@H]([C@@H](C)[C@@H](OC)[C@H](C)C(=O)O)O3)O2)O1 (some centres not stated)
- activity change, negative = cytotoxicity [1]: -29.3% [at 3.71 µM]
- Potency [2]: inactive
- Potency [4]: inactive

Compound: COC[C@H]1C[C@@H](c2ncc(-c3ccc4c(c3)COc3cc5c(ccc6[nH]c([C@@H]7CC[C@H](C)N7C(=O)[C@@H](NC(=O)OC)C(C)C)nc65)cc3-4)[nH]2)N(C(=O)[C@H](NC(=O)OC)c2ccccc2)C1
- Potency [1]: inactive
- Potency [2]: inactive

Compound: CCCCCCCCCCCCCCCCOc1nc2ccc(C)cc2c(=O)o1
- Potency [1]: inactive
- Potency [2]: inactive

Compound: O=C(/C=C/c1ccc(O)c(O)c1)O[C@H]1[C@H](O)C[C@](O)(C(=O)O)C[C@H]1OC(=O)/C=C/c1ccc(O)c(O)c1
- Potency [1]: inactive
